# Laboratory results: PubChem BioAssay (EPA / NIEHS)
# Records with an inconclusive call do not appear. The source made the active and inactive calls. Rule for the calls, unless noted: active = hit-call score of the fitted dose curve at least 0.9, where 1 is the maximum; inactive = score below 0.9.
# Assays:
# [1] = ACEA_ER_80hr: ACEA Biosciences xCELLigence Real-Time Cell Analysis on Estrogen Receptor Agonism for Proliferation (AID 2282667; active = hit-call score of the fitted dose curve at least 0.9, where 1 is the maximum); settings: T47D proliferation, impedance (xCELLigence), 80 h
# In short: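 T-47D cells monitored by electrical impedance (xCELLigence) with compound present throughout; 80 h timepoint, positive-direction fitting versus DMSO. Eight-point 1:4 dilutions from 100 uM final, duplicate plates.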
# [2] = ATG_CRE_CIS: Attagene CIS-FACTORIAL HepG2 Assay for human cAMP Responsive Element (CRE) binding protein 3 (AID 2282926); settings: HepG2 CRE cis-reporter, Attagene multiplexed mRNA; actives raise or lower the signal
# In short: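 Induced reporter mRNA from a CRE cis element, measured in HepG2 among many multiplexed units at 24 h. Detection used RT-PCR plus capillary electrophoresis of fluorescent fragments; DMSO served as negative control.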
# [3] = target: CCAAT/enhancer-binding protein beta (Homo sapiens) (UniProt P17676); assay: ATG_C_EBP_CIS: Attagene CIS-FACTORIAL HepG2 Assay for human CCAAT/Enhancer Binding Protein (C/EBP) beta (AID 2282927); settings: HepG2 Attagene cis-factorial transcription factor reporter; actives raise or lower the signal
# In short: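 RT-PCR/capillary electrophoresis fluorescence of reporter mRNA, 24 h post-dose, in HepG2 cells carrying transfected cis-promoter reporter units. Bidirectional curve fitting against DMSO baseline captures gain or loss of signal.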
# [4] = ATG_CMV_CIS: Attagene CIS-FACTORIAL HepG2 Assay for human CMV (Internal Marker) (AID 2282928); settings: HepG2 CMV promoter reporter, transcription factor profiling; actives raise or lower the signal;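 note: endpoint acts as a background internal control marker rather than a target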
# In short: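 Reporter transcripts from transfected HepG2 cells are isolated after 24 h of chemical dosing, reverse-transcribed and amplified. Fragments labeled with 6-FAM are cut with HpaI and quantified by capillary electrophoresis; DMSO defines baseline.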
# [5] = ATG_DR4_LXR_CIS: Attagene CIS-FACTORIAL HepG2 Assay for human Liver X Receptor (LXR), DR4 submotif (AID 2282929); settings: HepG2 Attagene DR4 cis-reporter, mRNA transcription; actives raise or lower the signal
# In short: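 Transiently transfected HepG2 liver cells; cis-regulated reporters; 24 h dosing. RT-PCR plus CE read-out of reporter mRNA. DMSO baseline, bidirectional curve fitting.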
# [6] = target: Aryl hydrocarbon receptor (Homo sapiens) (UniProt P35869); assay: ATG_Ahr_CIS: Attagene CIS-FACTORIAL HepG2 Assay for human Aryl Hydrocarbon Receptor (Ahr) (AID 2282930); settings: HepG2 AhR cis-factorial reporter transcription; actives raise or lower the signal
# In short: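 HepG2 cells transiently transfected with cis-element-driven multiplexed reporter transcription units; endogenous transcription factor activity measured as reporter mRNA 24 h after dosing. RT-PCR, 6-FAM labelling, HpaI digestion, capillary electrophoresis; bidirectional fitting versus DMSO baseline.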
# [7] = ATG_AP_1_CIS: Attagene CIS-FACTORIAL HepG2 Assay for human Activator Protein 1 (AP-1) (AID 2282931); settings: HepG2 Attagene cis-factorial AP-1 reporter mRNA; actives raise or lower the signal
# In short: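 We transfected HepG2 cells transiently with a set of cis-regulated reporter transcription units, dosed them for 24 h, and quantified reporter mRNA via RT-PCR and capillary electrophoresis, scoring gain or loss of signal relative to DMSO.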
# [8] = ATG_AP_2_CIS: Attagene CIS-FACTORIAL HepG2 Assay for human Activator Protein 2 (AP-2) (AID 2282932); settings: HepG2 AP-2 cis-reporter, Attagene transcription factor profiling; actives raise or lower the signal
# In short: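 Cells (HepG2) transfected with promoter-driven reporter constructs, treated 24 h. Total RNA reverse-transcribed, reporter cDNA PCR-amplified, FAM-labelled by primer extension, digested, resolved by capillary electrophoresis. Activity fitted both directions versus DMSO.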
# [9] = ATG_BRE_CIS: Attagene CIS-FACTORIAL HepG2 Assay for human Bone Morphogenetic Protein (BMP) Response Element (BRE) (AID 2282933); settings: HepG2 BMP response element reporter, Attagene transcription factor profiling; actives raise or lower the signal
# In short: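 A HepG2 multiplex reporter system measured inducible reporter mRNA 24 h post-dosing. Detection: RT-PCR, 6-FAM primer extension, HpaI digestion, capillary electrophoresis. Activity fitted bidirectionally relative to DMSO.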
# [10] = target: Retinoic acid receptor alpha (Homo sapiens) (UniProt P10276); assay: ATG_DR5_RAR_CIS: Attagene CIS-FACTORIAL HepG2 Assay for human Retinoic Acid Receptor Alpha (RARE), DR5 submotif (AID 2282934); settings: HepG2 Attagene cis-factorial RARE DR5 reporter, mRNA; actives raise or lower the signal
# In short: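 HepG2 cells transiently transfected with multiplexed reporter units under cis (DR5 RARE) promoters, so endogenous transcription factor activity is measured. After 24 h compound exposure, reporter mRNA is quantified by RT-PCR with fluorescent labelling and capillary electrophoresis; bidirectional fitting versus DMSO.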
# [11] = target: Transcription factor E2F1 (Homo sapiens) (UniProt Q01094); assay: ATG_E2F_CIS: Attagene CIS-FACTORIAL HepG2 Assay for human E2F Transcription Factor 1 (AID 2282935); settings: HepG2 Attagene cis-reporter, E2F reporter RNA transcripts; actives raise or lower the signal
# In short: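 First, HepG2 cells were transfected with reporter transcription units. Next, they were dosed for 24 h. Then RNA was isolated, converted to cDNA, PCR-amplified, FAM-labeled, HpaI-digested and analyzed by capillary electrophoresis.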
# [12] = ATG_M_61_CIS: Attagene CIS-FACTORIAL HepG2 Assay for M61 Transcription Factor (Internal Marker) (AID 2282937); settings: HepG2 Attagene CIS-FACTORIAL M61 internal marker reporter; actives raise or lower the signal
# In short: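 Multiplexed reporter mRNA assay, HepG2 human hepatoma cells, 24 h treatment. Signal: FAM-labelled, HpaI-digested RT-PCR fragments by CE. Fit: bidirectional, baseline DMSO.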
# [13] = ATG_EGR_CIS: Attagene CIS-FACTORIAL HepG2 Assay for human Early Growth Response 1 (EGR1) (AID 2282938); settings: HepG2 Attagene CIS-FACTORIAL EGR reporter mRNA; actives raise or lower the signal
# In short: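 Multiplexed cis-reporter system in human hepatoma HepG2 cells, transiently transfected. Cells are dosed for 24 h; reporter transcripts are amplified, fluorescently tagged and sized by capillary electrophoresis, with DMSO as negative control.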
# [14] = ATG_M_19_CIS: Attagene CIS-FACTORIAL HepG2 Assay for M19 Transcription Factor (Internal Marker) (AID 2282939); settings: HepG2 Attagene CIS-FACTORIAL M19 internal marker reporter; actives raise or lower the signal
# In short: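 Chemical-treated HepG2 (24 h) with MRTU constructs; reporter transcripts detected by fluorescent RT-PCR fragment analysis on capillary electrophoresis. Internal background marker, DMSO as baseline.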
# [15] = ATG_ERE_CIS: Attagene CIS-FACTORIAL HepG2 Assay for Estrogen Response Element (ERE) (AID 2282940); settings: HepG2 ERE cis-reporter, Attagene RNA transcript; actives raise or lower the signal
# In short: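 Human liver cells (HepG2) bearing transiently transfected, promoter-regulated reporter units were exposed 24 h. Reporter mRNA induction was detected by capillary electrophoresis of labelled RT-PCR products and fitted bidirectionally to DMSO.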
# [16] = ATG_Ets_CIS: Attagene CIS-FACTORIAL HepG2 Assay for human Erythroblast Transformation Specific (ETS) (AID 2282941); settings: HepG2 ETS cis-reporter transcription, actives raise or lower the signal
# In short: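 Bidirectional fit versus DMSO of reporter mRNA signal, detected by RT-PCR and capillary electrophoresis in HepG2 cells transiently transfected with cis-element reporters and dosed 24 h.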
# [17] = target: Hepatocyte nuclear factor 3-beta (Homo sapiens) (UniProt Q9Y261); assay: ATG_FoxA2_CIS: Attagene CIS-FACTORIAL HepG2 Assay for human Forkhead box A2 (FOXA2) (AID 2282942); settings: HepG2 cis-reporter transcription factor activity, 24 h; actives raise or lower the signal
# In short: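 Multiplexed cis-element reporter assay in transiently transfected HepG2. Twenty-four hours post-dosing, RNA was reverse-transcribed, amplified, FAM-labelled, HpaI-digested and separated by CE. Activity gain or loss relative to DMSO.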
# [18] = ATG_FoxO_CIS: Attagene CIS-FACTORIAL HepG2 Assay for human Forkhead box O (FoxO) (AID 2282943); settings: HepG2 Attagene cis-reporter, FoxO element, mRNA; actives raise or lower the signal
# In short: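 HepG2 cells transiently transfected with cis-promoter-driven multiple reporter transcription units; 24 h after chemical dosing, reporter mRNA quantified by RT-PCR, fluorescent primer extension, HpaI digestion and capillary electrophoresis. Bidirectional fitting versus DMSO baseline.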
# [19] = ATG_GATA_CIS: Attagene CIS-FACTORIAL HepG2 Assay for human GATA Binding Protein (AID 2282944); settings: HepG2 GATA cis-element reporter, Attagene multiplex mRNA; actives raise or lower the signal
# In short: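 Transfected cis-reporter HepG2 cells were treated with chemicals for 24 hours. Total RNA was then converted to cDNA, amplified with reporter-specific primers and analysed by fluorescent capillary electrophoresis, using DMSO-treated wells as baseline.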
# [20] = ATG_E_Box_CIS: Attagene CIS-FACTORIAL HepG2 Assay for human Enhancer Box (E-box) (AID 2282936); settings: HepG2 E-box cis-reporter transcription, actives raise or lower the signal
# In short: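 Endogenous transcription factor activity was sensed in human HepG2 liver cells through transfected cis-promoter reporter units. After 24 h of dosing, total RNA was reverse-transcribed and reporter cDNA resolved by capillary electrophoresis.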
# Hepatocyte nuclear factor 3-beta (Homo sapiens), sequence (Q9Y261 whole entry, looked up): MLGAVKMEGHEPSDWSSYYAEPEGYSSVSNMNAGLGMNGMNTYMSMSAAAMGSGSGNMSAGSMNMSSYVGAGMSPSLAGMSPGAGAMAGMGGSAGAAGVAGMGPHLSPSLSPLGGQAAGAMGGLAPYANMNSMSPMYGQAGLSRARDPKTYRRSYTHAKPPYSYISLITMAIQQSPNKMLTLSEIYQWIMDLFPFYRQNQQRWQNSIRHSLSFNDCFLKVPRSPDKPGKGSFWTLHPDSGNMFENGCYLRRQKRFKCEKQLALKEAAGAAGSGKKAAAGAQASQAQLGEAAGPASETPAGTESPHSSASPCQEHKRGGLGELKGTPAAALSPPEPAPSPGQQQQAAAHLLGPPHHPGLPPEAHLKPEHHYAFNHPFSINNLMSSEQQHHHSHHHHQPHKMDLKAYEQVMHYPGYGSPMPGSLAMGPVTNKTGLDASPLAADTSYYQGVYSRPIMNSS
# Retinoic acid receptor alpha (Homo sapiens), sequence (P10276 whole entry, looked up): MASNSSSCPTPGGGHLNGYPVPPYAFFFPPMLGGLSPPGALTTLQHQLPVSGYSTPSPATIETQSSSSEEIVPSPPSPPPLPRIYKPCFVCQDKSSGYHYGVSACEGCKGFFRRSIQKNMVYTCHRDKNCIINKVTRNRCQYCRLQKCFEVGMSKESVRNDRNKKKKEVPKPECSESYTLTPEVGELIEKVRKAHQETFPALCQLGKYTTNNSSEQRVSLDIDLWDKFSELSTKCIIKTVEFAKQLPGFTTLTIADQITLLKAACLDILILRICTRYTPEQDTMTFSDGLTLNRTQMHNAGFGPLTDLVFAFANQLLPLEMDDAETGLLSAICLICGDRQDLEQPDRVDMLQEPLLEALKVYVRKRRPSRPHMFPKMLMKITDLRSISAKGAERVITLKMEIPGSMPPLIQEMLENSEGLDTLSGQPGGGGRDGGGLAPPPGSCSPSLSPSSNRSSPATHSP
# Transcription factor E2F1 (Homo sapiens), sequence (Q01094 whole entry, looked up): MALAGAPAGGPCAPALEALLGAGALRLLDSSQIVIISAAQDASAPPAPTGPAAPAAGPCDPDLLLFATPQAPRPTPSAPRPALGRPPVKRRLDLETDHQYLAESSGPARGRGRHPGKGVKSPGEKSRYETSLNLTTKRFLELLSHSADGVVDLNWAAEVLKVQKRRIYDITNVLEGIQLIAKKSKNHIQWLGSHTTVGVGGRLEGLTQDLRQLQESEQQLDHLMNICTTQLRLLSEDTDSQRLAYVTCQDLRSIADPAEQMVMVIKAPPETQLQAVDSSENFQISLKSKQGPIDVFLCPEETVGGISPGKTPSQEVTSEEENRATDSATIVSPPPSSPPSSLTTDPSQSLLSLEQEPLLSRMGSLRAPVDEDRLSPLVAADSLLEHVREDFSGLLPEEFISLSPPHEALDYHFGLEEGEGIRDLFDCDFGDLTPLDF
# CCAAT/enhancer-binding protein beta (Homo sapiens), sequence (P17676 whole entry, looked up): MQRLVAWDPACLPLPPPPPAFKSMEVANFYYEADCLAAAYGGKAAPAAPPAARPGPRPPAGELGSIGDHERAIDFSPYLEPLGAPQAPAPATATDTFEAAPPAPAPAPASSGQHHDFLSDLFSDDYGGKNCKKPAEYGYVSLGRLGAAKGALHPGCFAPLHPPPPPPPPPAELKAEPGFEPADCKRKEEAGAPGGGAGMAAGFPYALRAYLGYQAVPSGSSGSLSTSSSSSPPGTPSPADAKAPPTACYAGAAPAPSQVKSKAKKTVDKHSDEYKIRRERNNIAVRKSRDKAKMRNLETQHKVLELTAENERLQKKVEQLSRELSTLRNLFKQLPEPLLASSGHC
# Aryl hydrocarbon receptor (Homo sapiens), sequence (P35869 whole entry, looked up): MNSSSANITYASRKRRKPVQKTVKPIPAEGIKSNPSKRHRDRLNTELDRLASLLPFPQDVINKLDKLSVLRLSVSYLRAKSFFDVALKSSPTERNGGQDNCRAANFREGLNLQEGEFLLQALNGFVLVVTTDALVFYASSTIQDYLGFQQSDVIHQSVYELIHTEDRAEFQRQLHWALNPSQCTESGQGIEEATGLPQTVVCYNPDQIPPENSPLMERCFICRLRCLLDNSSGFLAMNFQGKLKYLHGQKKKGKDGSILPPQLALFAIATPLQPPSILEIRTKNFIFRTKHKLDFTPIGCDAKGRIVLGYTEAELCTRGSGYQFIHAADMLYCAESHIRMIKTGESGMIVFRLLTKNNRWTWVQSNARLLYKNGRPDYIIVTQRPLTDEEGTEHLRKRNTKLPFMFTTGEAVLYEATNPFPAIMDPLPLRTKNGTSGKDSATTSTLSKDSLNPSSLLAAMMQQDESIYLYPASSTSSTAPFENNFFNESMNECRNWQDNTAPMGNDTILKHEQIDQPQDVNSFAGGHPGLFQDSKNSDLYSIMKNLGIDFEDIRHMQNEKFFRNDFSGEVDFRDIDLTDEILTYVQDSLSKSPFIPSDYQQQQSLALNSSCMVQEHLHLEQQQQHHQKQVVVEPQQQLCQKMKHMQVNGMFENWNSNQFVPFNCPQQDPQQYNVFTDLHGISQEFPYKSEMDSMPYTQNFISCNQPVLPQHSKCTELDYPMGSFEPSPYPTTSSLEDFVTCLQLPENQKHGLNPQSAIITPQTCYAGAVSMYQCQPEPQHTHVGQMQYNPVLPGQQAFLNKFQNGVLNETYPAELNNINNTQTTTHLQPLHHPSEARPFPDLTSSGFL
structure (smiles),measurement,setting,value
CCCCC(CC)COS(=O)(=O)O (stereo unspecified),outcome,[1],inactive
same,outcome,[2],inactive
same,outcome,[3],inactive
same,outcome,[4],inactive
same,outcome,[5],inactive
same,outcome,[6],inactive
same,outcome,[7],inactive
same,outcome,[8],inactive
same,outcome,[9],inactive
same,outcome,[10],inactive
same,outcome,[11],inactive
same,outcome,[12],inactive
same,outcome,[13],inactive
same,outcome,[14],inactive
same,outcome,[15],inactive
same,outcome,[16],inactive
same,outcome,[17],inactive
same,outcome,[18],inactive
same,outcome,[19],inactive
CCC(C)c1ccccc1 (stereo unspecified),outcome,[1],inactive
same,outcome,[2],inactive
same,outcome,[3],inactive
same,outcome,[4],inactive
same,outcome,[5],inactive
same,outcome,[6],inactive
same,outcome,[7],inactive
same,outcome,[8],inactive
same,outcome,[9],inactive
same,outcome,[10],inactive
same,outcome,[11],inactive
same,outcome,[12],inactive
same,outcome,[14],inactive
same,outcome,[15],inactive
same,outcome,[16],inactive
same,outcome,[17],inactive
same,outcome,[18],inactive
same,outcome,[19],inactive
CCCCC1C(=O)N(c2ccccc2)N(c2ccccc2)C1=O,outcome,[1],inactive
same,outcome,[2],inactive
same,outcome,[3],inactive
same,outcome,[4],inactive
same,outcome,[5],inactive
same,outcome,[6],inactive
same,outcome,[7],inactive
same,outcome,[8],inactive
same,outcome,[9],inactive
same,outcome,[10],inactive
same,outcome,[11],inactive
same,outcome,[20],inactive
same,outcome,[12],inactive
same,outcome,[14],inactive
same,outcome,[15],inactive
same,outcome,[16],inactive
same,outcome,[17],inactive
same,outcome,[18],inactive
same,outcome,[19],inactive
Cn1ccnc1,outcome,[1],inactive
same,outcome,[2],inactive
same,outcome,[3],inactive
same,outcome,[4],inactive
same,outcome,[5],inactive
same,outcome,[6],inactive
same,outcome,[7],inactive
same,outcome,[8],inactive
same,outcome,[9],inactive
same,outcome,[10],inactive
same,outcome,[11],inactive
same,outcome,[20],inactive
same,outcome,[12],inactive
same,outcome,[14],inactive
same,outcome,[15],inactive
same,outcome,[16],inactive
same,outcome,[17],inactive
same,outcome,[19],inactive
CO[Si](C)(C)OC,outcome,[1],inactive
same,outcome,[2],inactive
same,outcome,[3],inactive
same,outcome,[4],inactive
same,outcome,[5],inactive
same,AC50,[6],0.376 µM (active)
same,outcome,[7],inactive
same,outcome,[8],inactive
same,outcome,[9],inactive
same,outcome,[11],inactive
same,outcome,[20],inactive
same,outcome,[12],inactive
same,outcome,[13],inactive
same,outcome,[14],inactive
same,outcome,[15],inactive
same,outcome,[16],inactive
same,outcome,[17],inactive
same,outcome,[18],inactive
same,outcome,[19],inactive
CC(C)c1cccc(C(C)C)c1N,outcome,[1],inactive
same,outcome,[2],inactive
same,outcome,[3],inactive
same,outcome,[4],inactive
same,outcome,[5],inactive
same,outcome,[6],inactive
same,outcome,[7],inactive
same,outcome,[8],inactive
same,outcome,[9],inactive
same,outcome,[11],inactive
same,outcome,[20],inactive
same,outcome,[13],inactive
same,outcome,[14],inactive
same,outcome,[15],inactive
same,outcome,[16],inactive
same,outcome,[17],inactive
same,outcome,[18],inactive
same,outcome,[19],inactive
CCCCCCCCCCCCCc1ccccc1,outcome,[1],inactive
same,outcome,[2],inactive
same,outcome,[3],inactive
same,outcome,[4],inactive
same,outcome,[5],inactive
same,outcome,[6],inactive
same,outcome,[7],inactive
same,outcome,[8],inactive
same,outcome,[9],inactive
same,outcome,[10],inactive
same,outcome,[11],inactive
same,outcome,[20],inactive
same,outcome,[12],inactive
same,outcome,[14],inactive
same,outcome,[15],inactive
same,outcome,[17],inactive
same,outcome,[19],inactive
CCCC(CC)c1ccccc1 (stereo unspecified),outcome,[1],inactive
same,outcome,[2],inactive
same,outcome,[3],inactive
same,AC50,[4],153 µM (active)
same,outcome,[5],inactive
same,outcome,[6],inactive
same,AC50,[7],167 µM (active)
same,outcome,[8],inactive
same,outcome,[9],inactive
same,outcome,[10],inactive
same,outcome,[11],inactive
same,outcome,[20],inactive
same,outcome,[12],inactive
same,outcome,[14],inactive
same,AC50,[15],45.1 µM (active)
same,outcome,[17],inactive
same,outcome,[18],inactive
same,outcome,[19],inactive
